Structures are written as SMILES.

In this experiment the target is AMP-activated protein kinase, AMPK (Homo sapiens) (UniProt P54646+O43741+P54619+Q9UGJ0+Q9Y478+Q13131+Q9UGI9). The experiment can be described thus: AMP-dependent Kinase enzyme assay. An in vitro enzyme assay that detects ADP turnover that is directly proportional to AMPK activity. This uses naive AMPK that is activated during the assay with MK-8722. Conditions: 30 µM. Also on record: scale not given: direction of the effect not stated beside the values. The experiment is classed as functional.
As for `CCn1cnnc1CCNC(=O)c1ccc(F)c(Br)c1`, the Percent Effect is -5.58%.
The value for `O=S(=O)(c1cn[nH]c1)N1CCCC(O)(CN2CCOCC2)CC1` (centres undefined) was 13.3%.
To `CCn1cc(C(=O)NCCN2CCCc3ccccc32)c(C)n1` belongs 7.97%; to `CCN(Cc1ccc(N(C)C)cc1)S(=O)(=O)c1cc(Br)ccc1OC`, -8.72%.
To `COc1ccc(C(=O)N2C[C@@H](O)[C@H](NCc3ncccc3C)C2)cc1` belongs -3.45%; to `Cc1cc(N(C)CC2COc3ccccc3O2)nc(C)n1` (centres undefined), 1.48%.
As for `Cc1ccc(OCCn2cnc3oc(C)c(C(=O)O)c3c2=O)cc1`, the Percent Effect is 15.5%.
Regarding `O=C(NCc1ccnc(OCC2CC2)c1)C1Cc2ccccc2O1` (centres undefined), the Percent Effect is -4.29%.
To `Cc1cc(C)n(C2CN(Cc3nc4cc(Cl)ccc4n3C)C2)n1` belongs 3.42%.
The value for `COc1ccc2c(c1)CCCN(CC(=O)NCC1CCCO1)C2` (centres undefined) was -4.46%.
The value for `CCC[C@@H]1CN(Cc2cc(C#N)n(C)c2C)C[C@H]1NS(C)(=O)=O` was -87.1%.
In the case of `CC(C)CN(C(=O)Nc1cccc(C(=O)N(C)C)c1)C1CC1`, the Percent Effect was found to be 0.783%.
To `COc1ccc(C(C)NCCc2ccc(NC(C)=O)cc2)cc1F` (centres undefined) belongs 5.54%.
Consider `Cc1occc1C(=O)N1CCCC(C2=Nc3ccccc3S(=O)(=O)N2)C1` (centres undefined), for which the Percent Effect is 14.4%.
To `CC(C)c1noc(CN2CCN(C(=O)OC(C)(C)C)C(C)C2)n1` (centres undefined) belongs -3.51%.
In the case of `Cc1cc(Cl)c(C)c(S(=O)(=O)N2CCN(Cc3ccccn3)CC2)c1Cl`, the Percent Effect is 1.09%.
To `COCCCNC(=O)Cc1nc(-c2ccncc2)n[nH]1` belongs 14.5%; to `CCc1nnc(CN2CCc3ccc(S(N)(=O)=O)cc32)o1`, 5.08%.
The value for `Cn1ccc(NC(=O)CN2CCN(C3CCCC3)C(=O)C2)n1` was 4.97%.
The value for `Cc1ccc(C(=O)NC2CCN(S(C)(=O)=O)CC2)c(=O)[nH]1` was 1.76%.
On to `CNC(=O)c1cccnc1NCc1ccc(-n2cccn2)cc1`, for which the Percent Effect is -0.487%.
The value for `CC(CNC(=O)c1cnc[nH]1)Oc1ccc(Cl)cc1` (centres undefined) was 4.75%; that for `COC(=O)c1ccoc1CN(C)CC(=O)NC1CC1` was -3.6%.
To `Cc1nc(COC(=O)c2cccnc2C)no1` belongs 3.04%.
Regarding `CCN(C)Cc1cccc(CNC(=O)CSCc2ccccn2)c1`, the Percent Effect worked out at 4.61%.
To `CS(=O)(=O)NC(=O)c1ccn(-c2ccccc2Cl)n1` belongs 9.09%; to `COc1nccc(N2CC[C@@H](N3CCC(O)CC3)[C@H](O)C2)c1C#N`, 5.62%; to `Cc1nn(C)c2nc(N3CCCCC3c3ccc(F)cc3)sc12` (centres undefined), 3.9%.
The value for `NS(=O)(=O)c1ccc(NCc2ccco2)c2ncccc12` was -2.08%.
To `COc1ccc(Oc2cc(CN)ccn2)cc1` belongs -36.1%.
For the compound `CN(CCc1ccccn1)C(=O)Nc1cccnc1-n1cccn1`, the Percent Effect is -3.54%.
The value for `Cc1ccc(-c2cc(C(=O)N(C)Cc3noc4c3CCCC4)[nH]n2)o1` was 4.24%.
The value for `Fc1cc(CCNc2ccc3nccn3n2)c2c(c1)COCO2` was 17.6%.
The value for `CNC(=O)COC(=O)c1cccc(-n2ccc(C(F)(F)F)n2)c1` was 5.41%.
With `CNC(=O)C1CCN(c2ncnc3c2CCN(C(=O)C2CC2)C3)C1` (centres undefined), the Percent Effect was found to be 2.51%.
To `COc1ccc(OCc2noc(CN(C)C3CCS(=O)(=O)C3)n2)cc1` (centres undefined) belongs -2.23%; to `CCc1nn(C)c(Cl)c1CN(CCOC)Cc1cnn(C)c1`, 5.81%; to `COCCN1CCCC2(CCN(c3cc(C)c(C#N)c(C)n3)C2)C1=O` (centres undefined), -7.22%.
To `O=C1CCC(=O)N1CCn1nnc(-c2ccc(Br)cc2)n1` belongs -9.11%.

For the origin of these results see ChEMBL document CHEMBL3988442, “University of Dundee, Small-Polar-MMV Screening Library” (2021).
